Laboratory results: PubChem BioAssay
The source made the active and inactive calls.

Key:
[1] = compounds binding Alexa647 anti-His antibody – biochemical, small-molecule microarray, 635 nm fluorescence, artefact control for SMM control protein annotation, primary screen (AID 1128); conditions: higher = more signal;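 note: score merges feature fluorescence with signal-to-noise for each printed compound spot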
[2] = tested on: Human papillomavirus type 1a E7 protein (residues 1-88); experiment: HPV1a E7 small-molecule binders, primary screen, biochemical, small-molecule microarray, residues 1-88, 635 nm (AID 1129); conditions: small-molecule microarray binding, fluorescence 635 nm; higher = more signal
[3] = molecular target: Focal adhesion kinase 1 (Homo sapiens) (UniProt Q05397); experiment: PTK2 protein binding on printed compound slides – biochemical, small-molecule microarray, 635/667 nm fluorescence, BSA, DTT, primary screen (AID 1130); conditions: 635 nm fluorescence, higher = more signal;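 note: composite of spot emission at 667 nm and signal to noise over triplicate slides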
Sequence of Focal adhesion kinase 1 (Homo sapiens) (Q05397 whole entry, looked up): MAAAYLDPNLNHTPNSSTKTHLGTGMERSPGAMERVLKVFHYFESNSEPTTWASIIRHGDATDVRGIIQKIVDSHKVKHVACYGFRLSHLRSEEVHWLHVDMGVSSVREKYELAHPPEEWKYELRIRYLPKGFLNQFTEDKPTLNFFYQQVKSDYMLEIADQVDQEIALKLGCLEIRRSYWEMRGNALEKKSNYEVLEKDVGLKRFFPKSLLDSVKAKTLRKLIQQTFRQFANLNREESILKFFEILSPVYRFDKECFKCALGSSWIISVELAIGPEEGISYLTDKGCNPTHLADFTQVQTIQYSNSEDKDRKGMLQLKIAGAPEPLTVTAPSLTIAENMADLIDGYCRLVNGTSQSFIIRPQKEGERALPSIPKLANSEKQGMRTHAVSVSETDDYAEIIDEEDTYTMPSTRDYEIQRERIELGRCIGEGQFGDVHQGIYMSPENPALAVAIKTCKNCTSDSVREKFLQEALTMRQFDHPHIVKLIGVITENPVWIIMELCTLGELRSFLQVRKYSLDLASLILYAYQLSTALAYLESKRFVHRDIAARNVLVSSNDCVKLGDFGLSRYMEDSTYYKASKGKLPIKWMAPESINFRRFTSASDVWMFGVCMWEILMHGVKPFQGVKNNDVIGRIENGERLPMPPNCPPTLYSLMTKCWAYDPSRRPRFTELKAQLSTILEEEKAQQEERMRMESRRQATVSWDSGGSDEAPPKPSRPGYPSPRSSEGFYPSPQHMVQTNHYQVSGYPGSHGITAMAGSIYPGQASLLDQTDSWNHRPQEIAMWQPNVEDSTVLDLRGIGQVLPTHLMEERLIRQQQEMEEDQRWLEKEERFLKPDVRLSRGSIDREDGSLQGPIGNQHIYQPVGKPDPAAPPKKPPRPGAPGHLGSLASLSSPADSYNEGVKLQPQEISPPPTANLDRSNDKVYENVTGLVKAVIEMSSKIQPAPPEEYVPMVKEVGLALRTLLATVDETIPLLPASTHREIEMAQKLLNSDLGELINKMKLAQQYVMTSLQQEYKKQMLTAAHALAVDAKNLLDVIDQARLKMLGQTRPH

[4] = tested on: Fibrinogen (Alexa647-labelled); experiment: Alexa647-fibrinogen binding to printed small molecules – biochemical, small-molecule microarray, 635/667 nm fluorescence, artefact control for SMM control-protein annotation, profiling panel (AID 1131); conditions: fibrinogen-A647 binding fluorescence, higher = more signal;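 note: z-score merges 667 nm fluorescence with per-spot signal-to-noise over triplicate slides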
[5] = molecular target: Follistatin (Homo sapiens) (UniProt P19883); experiment: FST protein binding to printed compounds – biochemical, small-molecule microarray, 635/667 nm fluorescence, primary screen (AID 1132); conditions: 635 nm fluorescence, higher = more signal
Sequence of Follistatin (Homo sapiens) (P19883 whole entry, looked up): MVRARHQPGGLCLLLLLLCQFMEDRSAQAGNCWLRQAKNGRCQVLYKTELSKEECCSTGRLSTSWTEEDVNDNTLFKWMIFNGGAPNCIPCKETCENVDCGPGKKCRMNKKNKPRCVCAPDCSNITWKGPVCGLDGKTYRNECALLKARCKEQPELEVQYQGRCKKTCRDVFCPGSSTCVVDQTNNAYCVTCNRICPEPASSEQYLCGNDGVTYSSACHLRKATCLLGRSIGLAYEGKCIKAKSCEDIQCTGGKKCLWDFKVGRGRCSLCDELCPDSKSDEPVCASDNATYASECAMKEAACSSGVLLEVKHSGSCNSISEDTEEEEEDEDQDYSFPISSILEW

[6] = molecular target: Fibroblast growth factor 2 (Homo sapiens) (UniProt P09038); experiment: basic fibroblast growth factor binding to printed compounds – biochemical, small-molecule microarray, 635/667 nm fluorescence, primary screen (AID 1133); conditions: FGF2, fluorescence 635/667, higher = more signal
Sequence of Fibroblast growth factor 2 (Homo sapiens) (P09038 whole entry, looked up): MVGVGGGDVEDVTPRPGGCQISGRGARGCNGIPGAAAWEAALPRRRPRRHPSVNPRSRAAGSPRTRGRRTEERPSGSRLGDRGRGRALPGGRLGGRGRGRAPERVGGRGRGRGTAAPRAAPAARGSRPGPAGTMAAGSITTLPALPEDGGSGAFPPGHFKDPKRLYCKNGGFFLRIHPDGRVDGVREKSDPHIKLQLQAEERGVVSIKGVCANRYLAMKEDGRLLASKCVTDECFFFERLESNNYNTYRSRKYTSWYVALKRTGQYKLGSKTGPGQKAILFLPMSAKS

[7] = JC-1 mitochondrial potential readout, lung cancer cells – cell-based, A549, JC-1 fluorescence, basal, 24 h, 100 nL, profiling panel (AID 1138); conditions: higher = more signal;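 note: A549 lung adenocarcinoma cells under basal conditions with no added stimulus; test concentration not given here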
Lefty1 = Lefty1 protein binding to printed compounds – biochemical, small-molecule microarray, 635/667 nm fluorescence, primary screen (AID 1139); conditions: fluorescence 635/667, higher = more signal
[8] = tested on: wheat germ agglutinin (Triticum aestivum), Alexa647-labelled; experiment: Alexa647-WGA lectin binding to printed small molecules – biochemical, small-molecule microarray, 635/667 nm fluorescence, artefact control for SMM control-protein annotation, profiling panel (AID 1140); conditions: WGA-A647 binding, 635 nm fluorescence, higher = more signal;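 note: score merges 667 nm feature emission with signal to noise over triplicate slides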
[9] = molecular target: Luciferin 4-monooxygenase (Photinus pyralis) (UniProt P08659); experiment: inhibition of purified Photinus pyralis luciferase – biochemical, luminescence, purified enzyme, 2006 set, primary screen (AID 1141); conditions: purified firefly luciferase, SteadyGlo luminescence, 30 min; higher = more signal, called active from +8 up or from −8 down;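 note: cell-free assay with purified firefly luciferase at 100 ng per well in PBS; test concentration not given here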
Sequence of Luciferin 4-monooxygenase (Photinus pyralis) (P08659 whole entry, looked up): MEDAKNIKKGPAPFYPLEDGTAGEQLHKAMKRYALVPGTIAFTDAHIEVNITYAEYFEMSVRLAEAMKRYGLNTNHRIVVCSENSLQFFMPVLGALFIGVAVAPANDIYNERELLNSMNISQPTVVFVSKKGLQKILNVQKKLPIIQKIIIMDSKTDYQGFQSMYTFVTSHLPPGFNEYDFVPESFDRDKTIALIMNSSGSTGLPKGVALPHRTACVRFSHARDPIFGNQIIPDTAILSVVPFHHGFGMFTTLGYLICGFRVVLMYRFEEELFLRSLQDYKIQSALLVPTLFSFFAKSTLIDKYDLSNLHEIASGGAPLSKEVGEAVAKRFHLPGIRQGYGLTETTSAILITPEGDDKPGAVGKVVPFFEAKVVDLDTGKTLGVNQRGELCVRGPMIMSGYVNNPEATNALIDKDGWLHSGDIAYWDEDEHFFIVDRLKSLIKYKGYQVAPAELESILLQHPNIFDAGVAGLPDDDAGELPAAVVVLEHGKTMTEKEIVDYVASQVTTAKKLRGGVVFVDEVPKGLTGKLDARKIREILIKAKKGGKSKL

SMILES | composite z-score [1] | composite z-score [2] | composite z-score [3] | composite z-score [4] | composite z-score [5] | composite z-score [6] | z-score [7] | composite z-score (Lefty1) | composite z-score [8] | z-score [9]
CC(C)CNC(=O)[C@@H]1c2ccccc2C(=O)N(C2CCCCC2)[C@H]1c1ccc(CO)cc1 | 0.978 | 0.589 | -0.292 | -0.467 | 0.196 | -0.184 | 1.83 | -0.991 | -0.321 | -1.66 (inactive)
COc1ccc(C(O)C2C=CC3C(=O)N(c4ccccc4)C(=O)C3N2Nc2ccccc2)cc1 (stereo not given) | 0.85 | 1.08 | 0.72 | 1.01 | 0.955 | 0.0088 | 0.204 | 0.817 | 1.1 | -0.182 (inactive)
COc1ccc(C(=O)Nc2cccc(CN3C(=O)[C@@]4(O[C@@H](CC(=O)N(CCO)Cc5ccccc5)[C@H]([Si](C)(C)c5ccc(OC)cc5)[C@H]4C)c4ccccc43)c2)cc1 | 0.696 | 1.01 | 0.16 | 0.193 | 0.99 | 1.08 | -0.106 | 1.18 | 0.289 | -1.75 (inactive)
COCCCNC(=O)[C@@H]1c2ccccc2C(=O)N(C2Cc3ccccc3C2)[C@H]1c1ccc(CO)cc1 | 3.04 | 1 | 0.407 | -0.284 | 1.08 | 1.35 | 2.76 | 0.278 | -0.196 | -0.714 (inactive)
COc1ccc(C#Cc2ccc3c(c2)[C@]2(C(=O)N3)[C@H](C(=O)N3CCCCCCC3)[C@H]3C(=O)O[C@H](c4ccccc4)[C@H](c4ccccc4)N3[C@@H]2c2ccc(O)cc2)cc1 | 1.21 | 1.21 | 0.127 | 0.729 | 1.31 | 0.709 | -0.316 | 0.942 | 0.983 | 0.103 (inactive)
CCCNC(=O)[C@@]1(C)c2ccccc2C(=O)N(Cc2ccccc2)[C@H]1c1ccc(CO)cc1 | 1.8 | 0.0323 | 1.28 | -0.872 | -0.571 | -0.258 | 1.03 | -0.975 | -0.231 | -1.18 (inactive)
C=C(/C(=C/C[C@H](OC(=O)c1ccncc1)c1ccccc1OCCO)c1cnc2ccccc2c1)C(C)C | 1.23 | 1.22 | 0.374 | 0.958 | 1.39 | 1.42 | 0.707 | 1.39 | 0.846 | -0.177 (inactive)
CCOC(=O)C[C@H]1[C@H](OC(=O)c2ccc(-c3ccccc3)cc2)[C@@H](NC(=O)Cc2ccc(OC)cc2)c2cc(OCCCO)ccc2N1C(=O)Cc1ccc(OC)cc1 | -0.871 | -0.0151 | 0.0348 | 0.15 | 0.0322 | -0.0269 | 1.94 | -0.289 | 0.175 | -0.754 (inactive)
COCCOC(=O)N1C(=O)[C@@]2(c3ccccc31)[C@H](c1ccccc1OCCO)N1[C@H](c3ccccc3)[C@H](c3ccccc3)OC(=O)[C@H]1[C@@H]2C(=O)N1CCCCCCC1 | 0.703 | 1.32 | 3.01 | 0.995 | 1.53 | 1.55 | -0.0428 | 1.71 | 1.63 | -0.507 (inactive)
CC(C)[Si]1(C(C)C)OCc2cc(-c3ccc(-c4ccc(Cl)c(Cl)c4)o3)nc(CCc3ccccc3)c21 | -1.14 | -0.122 | 0.164 | -0.0058 | -0.0289 | -0.11 | 1.4 | 0.0028 | 0.0809 | -2.45 (inactive)
CO[C@H]1O[C@H](CO)[C@@H](OC(=O)Nc2ccc(C#N)cc2)[C@@H]2OC(=O)[C@H](Cc3cccc(Br)c3)C/C=C/C[C@@H](Cc3cccc(Br)c3)C(=O)O[C@@H]12 | 1.26 | 0.776 | -0.611 | 0.448 | 1.2 | 0.707 | 1.39 | 1.13 | 0.655 | 0.782 (inactive)
CC(C)C[C@@H]1NC(=O)[C@@H]2C[C@H](C(=O)NCCCCCC[N+](C)(C)C)[C@H](c3cccc(OCCO)c3)N2C1=O | -0.759 | -0.0265 | -0.219 | 0.0163 | 0.349 | 1.17 | -0.547 | 0.34 | -0.285 | 0.184 (inactive)
C=C(COC)/C(=C/C[C@H](OC(C)=O)c1cccc(OCCO)c1)c1cnc2ccccc2c1 | 0.18 | 1.02 | -0.105 | 0.246 | 1.46 | 1.57 | 1.05 | 1.53 | 1.14 | -1.06 (inactive)
CN1C(=O)[C@@H]2[C@@H](CC(COc3ccccc3)=C([C@H](O)CCc3ccccc3)[C@@H]2CO)C1=O | -0.203 | -0.438 | -0.147 | -0.163 | 0.009 | 0.364 | 2.02 | -0.0412 | 0.488 | -1.4 (inactive)
COc1ccc(C(O)C2C=CC3C(=O)N(c4ccccc4)C(=O)C3N2Nc2ccccc2F)cc1 (stereo not given) | 2.35 | 1.18 | 0.616 | 0.918 | 0.244 | -0.276 | -0.652 | -0.2 | 0.265 | 1.31 (inactive)
CN(C)CCCCNC(=O)[C@H]1C[C@H]2C(=O)N[C@@H](CCCC[N+](C)(C)C)C(=O)N2[C@H]1c1ccc(O)cc1 | 1.12 | -0.454 | -0.294 | -1.24 | 0.525 | 0.0954 | -0.247 | 0.306 | 0.0976 | 0.0252 (inactive)

SMILES | composite z-score [1] | composite z-score [2] | composite z-score [3] | composite z-score [4] | composite z-score [5] | composite z-score [6] | z-score [7] | composite z-score (Lefty1) | composite z-score [8] | z-score [9]
COc1cc(NN2C(C(O)C3CCCCC3)C=CC3C(=O)N(c4ccccc4)C(=O)C32)cc(OC)c1OC (stereo not given) | 1.96 | 1.26 | 0.724 | 0.964 | 0.459 | -0.776 | -0.0727 | -0.175 | 1.23 | -0.45 (inactive)
C=C(C)C1CCC(C(O)C2C=CC3C(=O)N(C)C(=O)C3N2Nc2cc(OC)c(OC)c(OC)c2)CC1 (stereo not given) | 1.23 | 1.24 | 0.573 | 0.723 | 1.31 | 0.425 | 0.444 | 0.677 | 0.504 | -1.07 (inactive)
C=C(C)[C@@H]1CC=C(C(O)C2C=CC3C(=O)N(c4ccccc4)C(=O)C3N2Nc2ccc(C#N)cc2)CC1 (stereo not given in full) | 0.526 | 1.26 | 0.423 | 0.999 | 1.25 | 0.13 | -0.517 | 0.0839 | 1.32 | -0.251 (inactive)
C=CCN1C(=O)[C@]2(O[C@H](CCO)[C@@H]([Si](C)(C)c3ccc(OC)cc3)[C@@H]2C)c2cc(N3C(=O)COc4ccccc43)ccc21 | 1.3 | 0.853 | 0.179 | 0.55 | 0.618 | 0.405 | -1.46 | 0.465 | 0.441 | -0.401 (inactive)
C=CCNC(=O)[C@H]1[C@@H]2C(=O)O[C@@H](c3ccccc3)[C@@H](c3ccccc3)N2[C@@H](c2ccc(OCCO)cc2)[C@]12C(=O)Nc1ccc(C#CCNC(N)=O)cc12 | -0.293 | 1.15 | 0.0494 | 0.936 | 1.41 | 1.05 | -0.837 | 0.767 | 0.912 | -0.0338 (inactive)
C=C(/C(=C/C[C@H](OC(=O)c1ccncc1)c1cccc(OCCO)c1)c1cnc2ccccc2c1)C(C)C | 0.291 | 0.952 | 0.807 | 0.247 | 1.46 | 1.85 | 0.945 | 1.6 | 1.33 | -0.799 (inactive)
CCOC(=O)C1=C[C@@H](C(C)(C)C)N(S(=O)(=O)c2ccc(C)cc2)[C@H]1c1ccccc1 | 0.761 | 1.16 | 0.329 | 0.706 | 1.11 | 0.136 | 2.21 | 0.523 | 1.09 | 0.756 (inactive)
CCOC(=O)C1=CCC(c2ccccc2)N(S(=O)(=O)c2ccc([N+](=O)[O-])cc2)C1 (stereo not given) | 0.927 | 1.12 | 0.2 | -0.773 | 0.0227 | -0.169 | 0.0562 | -0.111 | 0.599 | 0.864 (inactive)
COC(=O)[C@@]1(Cc2ccc(F)cc2)[C@H]2c3cc(C(=O)N(C)C)n(Cc4ccc(O)c(OC)c4)c3C[C@H]2CN1C(=O)c1ccccc1 | 1.15 | 0.575 | 0.489 | 0.977 | 0.0157 | 0.0287 | -1.18 | -0.0615 | 0.438 | 1.08 (inactive)
COC(=O)[C@@]1(Cc2ccc(F)cc2)[C@H]2c3cc(C(=O)N4CCCC4)n(CC4CC4)c3C[C@H]2CN1C(=O)c1ccccc1 | 2.46 | 1.28 | 0.467 | 1.03 | 1.26 | 0.107 | 0.699 | -0.39 | 0.718 | 1.35 (inactive)
O=C1C2C=CC(C(O)c3ccc4c(c3)OCO4)N(Nc3ccccc3)C2C(=O)N1c1ccccc1 (stereo not given) | 0.496 | 1.21 | 0.617 | 0.979 | 1.03 | -0.337 | 0.279 | 0.153 | 0.942 | 0.465 (inactive)
C[C@]1(C(=O)NCCN2CCOCC2)c2ccccc2C(=O)N(Cc2cc(F)cc(C(F)(F)F)c2)[C@H]1c1ccc(CO)cc1 | 3.12 | 0.917 | 0.746 | 0.91 | 0.89 | -0.0787 | 0.815 | 0.443 | 0.294 | 1.05 (inactive)
Cc1ccccc1C(O)C1C=CC2C(=O)N(c3ccccc3)C(=O)C2N1Nc1ccc([N+](=O)[O-])cc1 (stereo not given) | 1.48 | 1.21 | 0.533 | 1.01 | 1.23 | 1.06 | -0.752 | 0.0122 | 0.515 | 1.18 (inactive)
CCc1cccc(NC(=O)O[C@H]2[C@H](OC(=O)Nc3ccccc3)[C@H](OC(=O)Nc3ccccc3)[C@@H](OC)O[C@@H]2CO)c1 | 1.14 | 1.26 | 1.53 | 0.571 | 1.16 | 0.216 | -1.55 | 0.0478 | 0.751 | 0.234 (inactive)
COCCOC(=O)N1C(=O)[C@@]2(c3cc(C#CCCO)ccc31)[C@H](C(N)=O)[C@H]1C(=O)O[C@H](c3ccccc3)[C@H](c3ccccc3)N1[C@@H]2c1ccc(OCCO)cc1 | 0.911 | 1.19 | 0.663 | 0.877 | 1.09 | 0.805 | -1.03 | 0.794 | 0.583 | -1.17 (inactive)
CCCCCCCCCCC(O)C1C=CC2C(=O)N(c3ccccc3)C(=O)C2N1Nc1ccccc1F (stereo not given) | 0.0112 | 0.399 | 0.674 | 0.415 | -0.348 | -0.591 | -0.127 | -0.833 | 0.472 | 0.422 (inactive)
